# From PubChem BioAssay (NCI)
# About 79,000 compounds went through this panel and 15% of them were active in at least one assay; those are over-represented in the sample as a whole. Unmarked numbers belong to inactive results. Calls of active or inactive are those of the source. Cut-off read from the data, not from the text of the source: active = growth inhibition above about 70%; inactive = the rest.
# How the values were obtained:
# [1] = NCI Yeast Anticancer Drug Screen. Data for the rad52 strain (AID 147);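 note: 0% = growth of vehicle-treated control cultures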; conditions: S. cerevisiae rad52 mutant growth inhibition, stronger effect = higher value
# Outline: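 Measured: yeast growth inhibition. System: strain with a defined DNA damage repair alteration. Reference: vehicle-treated control cultures.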
# [2] = NCI Yeast Anticancer Drug Screen. Data for the wt1 strain (AID 149);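 note: 0% = growth of vehicle-treated wt1 cultures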; conditions: S. cerevisiae wt1 strain (SPY 50644) growth inhibition, stronger effect = higher value
# Outline: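 Using yeast strain wt1, compound-induced growth inhibition was determined against vehicle-treated cultures.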
# [3] = NCI Yeast Anticancer Drug Screen. Data for the rad50EPP+ strain (AID 151);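 note: 0% = growth of vehicle-treated control cultures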; conditions: S. cerevisiae rad50 mutant strain, stronger effect = higher value
# Outline: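 One strain with a rad50 alteration (rad50EPP+) was compound-treated, its growth then compared to that of vehicle controls.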
# [4] = NCI Yeast Anticancer Drug Screen. Data for the rad50 strain (AID 155);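 note: 0% = growth of vehicle-only cultures of the same strain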; conditions: S. cerevisiae rad50 strain growth inhibition, stronger effect = higher value
# Outline: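 Relative growth inhibition (compound vs vehicle) was measured in yeast with a defined repair-gene alteration.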
# [5] = NCI Yeast Anticancer Drug Screen. Data for the mec2-1 strain (AID 157); conditions: S. cerevisiae mec2-1 strain, stronger effect = higher value
# Outline: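 Test agents were screened against the mec2-1 yeast strain, with defined DNA repair or cell cycle alteration. Growth was scored as inhibition against vehicle-only controls.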
# [6] = NCI Yeast Anticancer Drug Screen. Data for the rad14 strain (AID 159);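 note: 0% = growth of vehicle-treated control cultures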; conditions: S. cerevisiae rad14 strain growth inhibition, stronger effect = higher value
# Outline: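 Screen for anticancer potential: a yeast strain altered in DNA damage repair is grown with compound, and reduced growth is quantified against vehicle controls.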
# [7] = NCI Yeast Anticancer Drug Screen. Data for the sgs1 mgt1 strain (AID 161);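 note: 0% = growth of cultures given vehicle only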; conditions: S. cerevisiae sgs1 mgt1 strain, stronger effect = higher value
# Outline: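 Mutant yeast exposed to compound; growth scored against vehicle-only wells.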
# [8] = NCI Yeast Anticancer Drug Screen. Data for the CLN2oe strain (AID 163);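 note: 0% = growth of vehicle-only control cultures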; conditions: S. cerevisiae CLN2oe strain, stronger effect = higher value
# Outline: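 Here, growth inhibition in a cell-cycle-altered yeast strain after compound exposure was quantified against vehicle control growth.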
# [9] = NCI Yeast Anticancer Drug Screen. Data for the cln2 rad14 strain (AID 165);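 note: 0% = growth equal to vehicle treated cultures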; conditions: S. cerevisiae cln2 rad14 strain, stronger effect = higher value
# Outline: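 Growth of compound-exposed yeast (cln2 rad14 genotype) measured and expressed as inhibition relative to vehicle.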
# [10] = NCI Yeast Anticancer Drug Screen. Data for the bub3 strain (AID 167); conditions: S. cerevisiae bub3 mutant strain, stronger effect = higher value
# Outline: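 Screening used yeast with an engineered genetic alteration affecting cell cycle control. Compound-exposed cultures were compared with vehicle cultures, and reduced growth was taken as inhibition.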
# [11] = NCI Yeast Anticancer Drug Screen. Data for the wt2 strain (AID 169);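 note: 0% = growth of vehicle-treated yeast cultures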; conditions: S. cerevisiae wt2 strain growth inhibition, stronger effect = higher value
# Outline: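 Genetically defined yeast strains from a DNA-repair/cell-cycle panel were used. Compound-exposed yeast growth was measured, and the inhibition was calculated relative to vehicle treatment.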
# [12] = NCI Yeast Anticancer Drug Screen. Data for the mlh1 strain (AID 171);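 note: 0% = growth of vehicle-treated control cultures of the same strain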; conditions: S. cerevisiae mlh1 strain growth inhibition, stronger effect = higher value
# Outline: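 Here the genetically defined yeast mutant is grown with each compound, and the extent to which its growth falls below that of vehicle-exposed cells is reported.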
# [13] = NCI Yeast Anticancer Drug Screen. Data for the mlh1 rad18 strain (AID 175); conditions: S. cerevisiae mlh1 rad18 strain growth inhibition, stronger effect = higher value
# Outline: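 In this whole-cell yeast screen, a strain with altered DNA damage repair is challenged with compound, and its growth is measured against matched vehicle-treated controls.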
# [14] = NCI Yeast Anticancer Drug Screen. Data for the rad18 strain (AID 177); conditions: S. cerevisiae rad18 mutant growth inhibition, stronger effect = higher value
# Outline: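 Screen uses a yeast strain with a defined lesion in DNA damage repair; compound effect is read as loss of growth compared to untreated vehicle cultures.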
# [15] = NCI Yeast Anticancer Drug Screen. Data for the sgs1 strain (AID 173);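 note: 0% = growth of vehicle-only control cultures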; conditions: S. cerevisiae sgs1 mutant, stronger effect = higher value
# Outline: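 Relative growth inhibition, referenced to vehicle, was determined in a yeast strain with a defined alteration affecting DNA damage repair or cell cycle control after compound exposure.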
# [16] = at 5.0 µM (retest, dose inferred, filed as 0.5)
# [17] = at 50.0 µM (retest, dose inferred, filed as 5.0)
smiles,measurement,setting,value
Cc1ccc(S(=O)(=O)Nc2ccc3c(c2)C(O)c2ccccc2-3)cc1 (stereo unspecified),growth inhibition,[1]; at 1.2 µM,-2%
same,growth inhibition,[1]; at 3.7 µM,-1%
same,growth inhibition,[1]; at 11.0 µM,9%
same,growth inhibition,[1]; at 33.0 µM,71% (active)
same,growth inhibition,[1]; at 100.0 µM,59%
same,growth inhibition,[2]; at 1.2 µM,-3%
same,growth inhibition,[2]; at 3.7 µM,-7%
same,growth inhibition,[2]; at 11.0 µM,-7%
same,growth inhibition,[2]; at 33.0 µM,22%
same,growth inhibition,[2]; at 100.0 µM,27%
same,growth inhibition,[3]; at 1.2 µM,4%
same,growth inhibition,[3]; at 3.7 µM,10%
same,growth inhibition,[3]; at 11.0 µM,31%
same,growth inhibition,[3]; at 33.0 µM,38%
same,growth inhibition,[3]; at 100.0 µM,22%
same,growth inhibition,[4]; at 1.2 µM,-2%
same,growth inhibition,[4]; at 3.7 µM,-3%
same,growth inhibition,[4]; [16],-4%
same,growth inhibition,[4]; at 11.0 µM,6%
same,growth inhibition,[4]; at 33.0 µM,48%
same,growth inhibition,[4]; [17],10%
same,growth inhibition,[4]; at 50.0 µM,74.5% (active)
same,growth inhibition,[4]; at 100.0 µM,42%
same,growth inhibition,[5]; at 1.2 µM,-5%
same,growth inhibition,[5]; at 3.7 µM,-3%
same,growth inhibition,[5]; [16],-9%
same,growth inhibition,[5]; at 11.0 µM,-5%
same,growth inhibition,[5]; at 33.0 µM,21%
same,growth inhibition,[5]; [17],7%
same,growth inhibition,[5]; at 50.0 µM,23.1%
same,growth inhibition,[5]; at 100.0 µM,33%
same,growth inhibition,[6]; at 1.2 µM,-2%
same,growth inhibition,[6]; at 3.7 µM,-3%
same,growth inhibition,[6]; at 11.0 µM,4%
same,growth inhibition,[6]; at 33.0 µM,38%
same,growth inhibition,[6]; at 100.0 µM,23%
same,growth inhibition,[7]; [16],0%
same,growth inhibition,[7]; [17],5%
same,growth inhibition,[7]; at 50.0 µM,89.5% (active)
same,growth inhibition,[8]; at 1.2 µM,-7%
same,growth inhibition,[8]; at 3.7 µM,-10%
same,growth inhibition,[8]; at 11.0 µM,-9%
same,growth inhibition,[8]; at 33.0 µM,30%
same,growth inhibition,[8]; at 100.0 µM,30%
same,growth inhibition,[9]; [16],-19%
same,growth inhibition,[9]; [17],23%
same,growth inhibition,[9]; at 50.0 µM,79.4% (active)
same,growth inhibition,[10]; at 1.2 µM,0%
same,growth inhibition,[10]; at 3.7 µM,0%
same,growth inhibition,[10]; [16],-3%
same,growth inhibition,[10]; at 11.0 µM,2%
same,growth inhibition,[10]; at 33.0 µM,20%
same,growth inhibition,[10]; [17],12%
same,growth inhibition,[10]; at 50.0 µM,83.3% (active)
same,growth inhibition,[10]; at 100.0 µM,23%
same,growth inhibition,[11]; at 1.2 µM,-6%
same,growth inhibition,[11]; at 3.7 µM,-7%
same,growth inhibition,[11]; at 11.0 µM,-2%
same,growth inhibition,[11]; at 33.0 µM,75% (active)
same,growth inhibition,[11]; at 100.0 µM,43%
same,growth inhibition,[12]; at 1.2 µM,-8%
same,growth inhibition,[12]; at 3.7 µM,-6%
same,growth inhibition,[12]; at 11.0 µM,2%
same,growth inhibition,[12]; at 33.0 µM,80% (active)
same,growth inhibition,[12]; at 100.0 µM,33%
same,growth inhibition,[13]; [16],-6%
same,growth inhibition,[13]; [17],40%
same,growth inhibition,[13]; at 50.0 µM,91% (active)
same,growth inhibition,[14]; at 1.2 µM,-3%
same,growth inhibition,[14]; at 3.7 µM,-4%
same,growth inhibition,[14]; at 11.0 µM,-4%
same,growth inhibition,[14]; at 33.0 µM,73% (active)
same,growth inhibition,[14]; at 100.0 µM,51%
OC(CN1CCCCC1)c1cc(Cl)c(Cl)c(Cl)c1 (stereo unspecified),growth inhibition,[1]; at 1.2 µM,3%
same,growth inhibition,[1]; at 3.7 µM,11%
same,growth inhibition,[1]; at 11.0 µM,17%
same,growth inhibition,[1]; at 33.0 µM,28%
same,growth inhibition,[1]; at 100.0 µM,40%
same,growth inhibition,[2]; at 1.2 µM,4%
same,growth inhibition,[2]; at 3.7 µM,9%
same,growth inhibition,[2]; at 11.0 µM,6%
same,growth inhibition,[2]; at 33.0 µM,6%
same,growth inhibition,[2]; at 100.0 µM,14%
same,growth inhibition,[3]; at 1.2 µM,3%
same,growth inhibition,[3]; at 3.7 µM,8%
same,growth inhibition,[3]; at 11.0 µM,10%
same,growth inhibition,[3]; at 33.0 µM,7%
same,growth inhibition,[3]; at 100.0 µM,1%
same,growth inhibition,[4]; at 1.2 µM,5%
same,growth inhibition,[4]; at 3.7 µM,13%
same,growth inhibition,[4]; [16],2%
same,growth inhibition,[4]; at 11.0 µM,11%
same,growth inhibition,[4]; at 33.0 µM,20%
same,growth inhibition,[4]; [17],41%
same,growth inhibition,[4]; at 50.0 µM,38.4%
same,growth inhibition,[4]; at 100.0 µM,36%
same,growth inhibition,[5]; at 1.2 µM,5%
same,growth inhibition,[5]; at 3.7 µM,11%
same,growth inhibition,[5]; [16],2%
same,growth inhibition,[5]; at 11.0 µM,15%
same,growth inhibition,[5]; at 33.0 µM,24%
same,growth inhibition,[5]; [17],49%
same,growth inhibition,[5]; at 50.0 µM,32.2%
same,growth inhibition,[5]; at 100.0 µM,38%
same,growth inhibition,[6]; at 1.2 µM,9%
same,growth inhibition,[6]; at 3.7 µM,25%
same,growth inhibition,[6]; at 11.0 µM,33%
same,growth inhibition,[6]; at 33.0 µM,28%
same,growth inhibition,[6]; at 100.0 µM,39%
same,growth inhibition,[7]; [16],12%
same,growth inhibition,[7]; [17],49%
same,growth inhibition,[7]; at 50.0 µM,57.1%
same,growth inhibition,[8]; at 1.2 µM,7%
same,growth inhibition,[8]; at 3.7 µM,8%
same,growth inhibition,[8]; at 11.0 µM,32%
same,growth inhibition,[8]; at 33.0 µM,47%
same,growth inhibition,[8]; at 100.0 µM,57%
same,growth inhibition,[9]; [16],8%
same,growth inhibition,[9]; [17],35%
same,growth inhibition,[9]; at 50.0 µM,51.6%
same,growth inhibition,[10]; at 1.2 µM,3%
same,growth inhibition,[10]; at 3.7 µM,9%
same,growth inhibition,[10]; [16],4%
same,growth inhibition,[10]; at 11.0 µM,25%
same,growth inhibition,[10]; at 33.0 µM,38%
same,growth inhibition,[10]; [17],38%
same,growth inhibition,[10]; at 50.0 µM,70.8% (active)
same,growth inhibition,[10]; at 100.0 µM,53%
same,growth inhibition,[11]; at 1.2 µM,3%
same,growth inhibition,[11]; at 3.7 µM,8%
same,growth inhibition,[11]; at 11.0 µM,10%
same,growth inhibition,[11]; at 33.0 µM,12%
same,growth inhibition,[11]; at 100.0 µM,15%
same,growth inhibition,[12]; at 1.2 µM,5%
same,growth inhibition,[12]; at 3.7 µM,7%
same,growth inhibition,[12]; at 11.0 µM,17%
same,growth inhibition,[12]; at 33.0 µM,18%
same,growth inhibition,[12]; at 100.0 µM,21%
same,growth inhibition,[15]; at 1.2 µM,6%
same,growth inhibition,[15]; at 3.7 µM,14%
same,growth inhibition,[15]; at 11.0 µM,20%
same,growth inhibition,[15]; at 33.0 µM,27%
same,growth inhibition,[15]; at 100.0 µM,37%
same,growth inhibition,[13]; [16],14%
same,growth inhibition,[13]; [17],43%
same,growth inhibition,[13]; at 50.0 µM,50.4%
same,growth inhibition,[14]; at 1.2 µM,5%
same,growth inhibition,[14]; at 3.7 µM,13%
same,growth inhibition,[14]; at 11.0 µM,8%
same,growth inhibition,[14]; at 33.0 µM,14%
same,growth inhibition,[14]; at 100.0 µM,22%
